Bioassay records (PubChem BioAssay)
Sampled rows, rich in hits. Any-hit rate of the full collection: about 0.36%.
Menin-MLL FL inh: menin-MLL binding inhibition, fluorescein peptide. Fluorescence polarization, fluorescein-MLL peptide displacement from menin. FP activity change, % at 61.4 µM. 290,000 tested, under 10 active; active = well fitted curve in the direction sought with a large enough effect in the polarisation, not every such curve was filed as active; inconclusive = small, poorly fitted or top-dose-only effect, or effect the other way, or a change in a side signal; inactive = no such curve, though single readings can be large or run the other way; the % refers to the polarisation; also: % of control where 0% means no effect
Menin MLL FP TR: displaces Texas Red mutant MLL peptide from human menin. Menin + Texas Red MLL mutant peptide, fluorescence polarization. O00255. Potency, µM (titrated, usually from 61.6 µM), inactives show top-dose FP activity change, negative = inhibition, actives largely listed as inhibitors. 0.23% of 270,000 active; active = well fitted inhibition curve with a large enough effect in the polarisation, with a control signal flat, not every such curve was filed as active; inconclusive = small, poorly fitted or top-dose-only effect, or effect the other way, or a change in a side signal; inactive = no such curve, though single readings can be large or run the other way; the % refers to the polarisation; also: potency is read from the fitted curve at half-maximal effect; % of control where 0% means no effect
TR SRC2 fluor cs: alters Texas Red total fluorescence, flagging assay interference | TRb/SRC2 Texas Red total fluorescence interference | Potency, µM (doses to about 106 µM), for the others: at the top dose fluorescence change, negative = quenching | 0.29% of 280,000 active; active = well fitted curve in either direction with a large enough effect; inconclusive = small, poorly fitted or top-dose-only effect; also: potency is read from the fitted curve at half-maximal effect; % is scaled to controls: 0 for no effect and ±100 for the full control effect
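Flags fluorescent or light-absorbing compounds by total fluorescence, S + 2P, at 555 nm excitation and 632 nm emission. Mixture: 20 nM Texas Red SRC2 peptide, 0.6 uM human TRb LBD, 1 uM T3, 5% DMSO; compound exposure 5 h at ambient temperature.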
MLL CXXC-DNA inh: blocks binding of human MLL CXXC domain to DNA. Potency, µM (doses to about 115 µM), inactives show top-dose activity change, negative = inhibition, hits mostly inhibitors. MLL-CXXC / FITC-HOXA9 DNA fluorescence polarization. 0.037% of 290,000 active. Q03164; active = well fitted inhibition curve with a large enough effect in the polarisation, with a control signal flat, not every such curve was filed as active; inconclusive = small, poorly fitted or top-dose-only effect, or effect the other way, or a change in a side signal; inactive = no such curve, though single readings can be large or run the other way; the % refers to the polarisation; also: potency is read from the fitted curve at half-maximal effect
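Fluorescence polarization: 7 uM MLL-CXXC (stock) preincubated 5 min with compounds, then 50 nM fluorescein-HOX-A9 DNA (stock) added; 30 min ambient. Buffer 50 mM Tris-HCl pH 7.5, 50 mM NaCl, 1 mM DTT, 0.05% BSA.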
TRb-SRC2 inh: TRbeta-SRC2 interaction inhibition. TRbeta-SRC2 peptide binding, fluorescence polarization; receptor liganded with 1 µM T3. 0.065% of 280,000 active. P10828. Potency, µM (top dose mostly 106 µM), without a hit: at the top dose activity change, negative = inhibition, actives largely listed as inhibitors; active = well fitted inhibition curve with a large enough effect; inconclusive = small, poorly fitted or top-dose-only effect, or effect the other way;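 also: potency is read from the fitted curve at half-maximal effect; plate controls were bound peptide for no effect and peptide without receptor for full effect; nearly all actives have a fitted effect of over 50% in size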
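Decrease in fluorescence polarization of 20 nM Texas Red SRC2 coactivator peptide flagged inhibition of its binding to 0.6 uM TRb LBD; 1 uM T3 included, incubation 5 hr, ex 555/em 632 nm.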
The depositor's hits bear a star; ? = inconclusive; . = no result given; ! = not confirmed by another sample; [ ] = another dose, or the depositor's remark.

SMILES	Menin-MLL FL inh	Menin MLL FP TR	TR SRC2 fluor cs	MLL CXXC-DNA inh	TRb-SRC2 inh
CCc1cccc(C)c1N(C(=O)CS(=O)(=O)O)[C@@H](C)COC	.	.	-3%[201 µM]	.	8%[201 µM]
COc1cccc(-n2c(=O)c3c4c(sc3n(Cc3ccc(C)cc3)c2=O)CCCC4)c1	.	.	?	.	0%
O=S(=O)(Nc1cccc(-c2ccc(N3CCCCC3)nn2)c1)c1ccc(F)cc1F	.	.	-7%	.	3%
O=C(NCc1ccc(-c2nc3ccccc3s2)cc1)c1ccco1	-2	-15%	0.0006µM*[quencher]	-3%	-10%
C[Si](Cl)(Cl)c1ccccc1	.	.	0%[201 µM]	.	-1%[201 µM]
O=C(CSc1nc2ccccc2s1)N1c2ccccc2Sc2ccc(Cl)cc21	-4	20µM*	1%	23%	-1%
Cc1cc(Br)ccc1NC(=O)CCS(=O)(=O)c1cccc2nsnc12	.	.	-1%	.	-9%
CCCCCCCCCCCCCCCCN(C)C	.	.	-3%[201 µM]	.	0%[201 µM]
O=C(c1ccc(Cl)c([N+](=O)[O-])c1)N(Cc1cccc(Cl)c1)C1CCS(=O)(=O)C1 (configuration not stated)	5	-14%	112µM*[quencher]	0%	-13%
Cc1cccc(C(=O)n2nc(-c3cccnc3)nc2NCc2ccccc2)c1	.	.	0.0089µM*[quencher]	.	-15%
COc1ccc(-c2noc(CSc3nnc(-c4ccncc4)n3-c3ccc(C)cc3)n2)cc1	.	.	-19%	.	7%
COc1ccc2c(c1)[nH]c1c(=O)n(N)cnc12	-1	5%	-1%	-3%	-1%
CCN1CCN(c2oc(-c3ccc(COc4ccc(OC)cc4)o3)nc2C#N)CC1	.	.	0%	.	-3%
Cc1cnc(C(=O)Nc2ccc(C)c(S(=O)(=O)N(C)C)c2)cn1	2	1%	35µM*[quencher]	7%	-17%[53 µM]
CCOC(=O)N1CCc2c(sc(NCc3sccc3C)c2C(=O)Nc2cc(OC)ccc2OC)C1	.	.	-6%	.	0%
COc1ccc(-c2noc(CSc3nnc(-c4ccncc4)n3-c3ccc(OC)cc3)n2)cc1	.	.	0.25µM*[quencher]	.	?
Cc1ccc(/C=C2\C(=O)Nc3ccccc32)o1	?	?	0.11µM*[quencher]	-11%	-13%[53 µM]
CC[C@@H](C)[C@H](CNC)NC[C@@H](Cc1cccc2ccccc12)NCCc1cccc(C(F)(F)F)c1	1	32µM*	.	127%	.
CC(C)CN(c1ccccc1)S(=O)(=O)c1nnc(NC(=O)C2CCCCC2)s1	.	.	4.5µM*[quencher]	.	-17%
CCC(C(=O)Nc1ccccc1OC)n1c(C(=O)OC)cc2sc(Cl)cc21 (configuration not stated)	.	.	20µM*[quencher]	.	-19%
CCOc1ccc(CCNC(=O)C2CCN(c3ncnc4c3nc3n4CCCCC3)CC2)cc1	.	.	22µM*[quencher]	.	-9%
CCOC(=O)c1c(NC(C)=O)c2c3c(sc2n1Cc1nc(-c2ccccc2Cl)oc1C)CCCC3	.	.	18µM*[quencher]	.	-14%
COC(=O)c1c(NC(=O)CN2CCC3(O)CCCCC3C2c2ccc(OC)cc2OC)sc(C)c1C (configuration not stated)	-22	6%	100µM*[quencher]	12%	?
COC(=O)c1ccccc1NC(=O)Cn1c(=O)n(CCC(=O)NCc2ccccc2OC)c(=O)c2ccccc21	.	.	-29%	.	-7%
CCn1c(CN2CCCCC2)nc2cc(NC(=O)COc3ccccc3C(C)(C)C)ccc21	.	.	282µM*[quencher]	.	-21%
SMILES	Menin-MLL FL inh	Menin MLL FP TR	TR SRC2 fluor cs	MLL CXXC-DNA inh	TRb-SRC2 inh
O=C1CCCC(O)=C1N=Nc1c(Cl)cc(C(F)(F)F)cc1Cl	-1	.	28µM*[fluorescent]	1%	1.4µM*
O=C(CCC(=O)N1CCOc2ccccc21)NCc1cccs1	.	.	2%	.	2%
CC(C)c1nc2ccc(C(=O)NCc3ccccc3Br)cc2o1	.	.	-2%	.	5%
O=C(CSc1nnc2c3ccccc3c3ccccc3c2n1)Nc1ccccc1F	5	?	2%	20%	5%
COc1cc2nc(SCc3ccc(C(F)(F)F)cc3)n(Cc3cccs3)c(=N)c2cc1OC	4	17%	4%	5%	-13%
CCCN(CCC)C(=O)C1CCCN(S(=O)(=O)c2cc(Br)cc3c2N(C(=O)CC)CC3)C1 (configuration not stated)	.	.	-30%	.	1%
Cc1ccc2nc(-c3ccc(C)o3)c(Nc3ccc4c(c3)OCCO4)n2c1	.	.	0.0013µM*[quencher]	.	-15%
CC(=O)c1ccc(N2CCN(C(=O)Nc3ccc(C(C)C)cc3)CC2)cc1	0	2%	0.032µM*![quencher]	3%	-2%
CCc1nn(CC(=O)Nc2ccc(C)cc2C)c(=O)c2cc3sccc3n12	.	.	1%	.	-3%
CC(=O)N1c2ccc(S(=O)(=O)Nc3ccc(C)c(Cl)c3)cc2CC1C (configuration not stated)	.	.	16µM*[quencher]	.	-15%
Cc1ccccc1NC(=O)CSCn1nnc2c(=O)[nH]c(Cc3ccc(F)cc3)nc21	.	.	-7%	.	0%
CC1CCc2noc(NC(=O)c3ccccc3[N+](=O)[O-])c2C1 (configuration not stated)	.	.	22387µM*[quencher]	.	-10%
CC(=O)c1ccc(OC(=O)c2c(-c3ccccc3Cl)noc2C)cc1	.	.	-8%	.	2%
CCOC(=O)c1c(NC(=O)Cc2coc3cc(C)ccc23)sc2c1CCCC2	.	.	0.1µM*[quencher]	.	?
C[n+]1c(/C=C/c2ccc(O)cc2)ccc2ccccc21	25	-2%	.	19%	.
Cc1ccccc1C(=O)NC1(C(F)(F)F)N=C(c2ccccc2)N(Cc2ccccc2)C1=O (configuration not stated)	.	.	10µM*[quencher]	.	-3%
CCn1c(CN2CCCCC2)nc2cc(NC(=O)c3ccccc3[N+](=O)[O-])ccc21	.	.	-6%	.	-4%
O=C(Cn1c(-c2cccs2)cc2ccccc21)NCc1ccccc1Br	.	.	?	.	-16%
COc1cc(NCCCC(C)N)c2ncccc2c1 (configuration not stated)	?	?	45µM*[fluorescent]	3%	28µM*
O=C(O)C[C@@H]1C(=O)O[C@@H]2C(COC(=O)c3cc(O)c(O)c(O)c3)O[C@@H](OC(=O)c3cc(O)c(O)c(O)c3)[C@@H](OC(=O)c3cc(O)c(O)c4c3[C@H]1[C@H](O)C(=O)O4)[C@H]2OC(=O)c1cc(O)c(O)c(O)c1 (some centres not stated)	12	.	?	28µM*	16%
CCOC(=O)/C=C/CCC/C=C/C(=O)c1ccccc1	1	0%	-1%	.	0%
O=C(c1ccc(Cl)c([N+](=O)[O-])c1)N(Cc1ccccc1)C1CCS(=O)(=O)C1 (configuration not stated)	0	-1%	1%	-14%	2%
COc1ccc(S(=O)(=O)Cc2ccc(C(=O)NC3CCCCC3)o2)cc1	.	.	5.6µM*[quencher]	35%	-24%
Cc1csc(NC(=O)CSc2nnc(C)s2)n1	2	2%	1%	1%	-13%
CC(=O)OC(C)(C)C1CC=C(C)CC1 (configuration not stated)	.	.	3%[201 µM]	.	0%[201 µM]
CCOc1ccc(-c2c(C)nn3c(C)c(C(=O)NCc4ccc(Cl)cc4)cnc23)cc1OCC	.	.	251µM*[quencher]	.	-11%
COc1ccc(C2=C(C)C(=O)N(Cc3ccc(C(=O)NCc4cccc(C)c4)cc3)S2(=O)=O)cc1	.	.	158µM*[quencher]	.	-24%
COc1ccccc1NCCC(=O)OCC(=O)NC1CC1	-23	-3%	3.5µM*[quencher]	6%	?
